FLuc inh: Firefly luciferase inhibition profiling of diverse chemical library using quantitative high-throughput screening | Luciferin 4-monooxygenase (Photinus pyralis), P08659 | purified P. pyralis luciferase, luminescence, biochemical | Potency, µM (series often up to 115 µM), most hits filed as inhibitors | 76,000 compounds, 2.5% hits | AID 1347043, 2019; further: nearly all actives have a fitted effect of over 65% in size
Target sequence (P08659 whole entry, looked up): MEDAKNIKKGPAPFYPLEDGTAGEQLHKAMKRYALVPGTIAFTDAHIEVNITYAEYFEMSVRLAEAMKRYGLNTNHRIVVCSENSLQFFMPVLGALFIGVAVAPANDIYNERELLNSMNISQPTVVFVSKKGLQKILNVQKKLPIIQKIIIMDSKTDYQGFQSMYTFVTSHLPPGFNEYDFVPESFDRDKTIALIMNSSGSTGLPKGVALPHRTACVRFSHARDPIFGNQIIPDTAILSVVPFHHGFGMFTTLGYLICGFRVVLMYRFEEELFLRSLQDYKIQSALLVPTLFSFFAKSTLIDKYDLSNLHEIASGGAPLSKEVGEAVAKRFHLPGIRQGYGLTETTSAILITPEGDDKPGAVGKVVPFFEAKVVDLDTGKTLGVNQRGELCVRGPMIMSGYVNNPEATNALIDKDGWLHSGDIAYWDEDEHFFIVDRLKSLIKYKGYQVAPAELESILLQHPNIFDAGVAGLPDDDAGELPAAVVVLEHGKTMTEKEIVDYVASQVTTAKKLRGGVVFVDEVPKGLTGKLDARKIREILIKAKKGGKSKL
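Purified 10nM P. pyralis luciferase with 10uM D-luciferin and 10uM ATP in 50mM Tris acetate pH 7.5, 10mM Mg acetate, 0.01% Tween-20, 0.05% BSA. qHTS titration; luminescence read by CCD imager.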
HEK293 tox: Cytotoxic Profiling in HEK 293 Cell Line of Diverse Libraries Using Quantitative High-Throughput Screening | HEK 293 viability, ATP luminescence (CellTiter-Glo), 48-72 h | AID 1345083, 2018 | 94,000 compounds, 6.6% hits | Potency, µM (series often up to 115 µM), for inactives: at the top dose activity change, negative = cytotoxicity, hits mostly inhibitors; further: nearly all actives have a fitted effect of over 60% in size
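Cells seeded first (HEK 293, 250 cells/well), then compound added by pintool. Incubation ran 48 or 72 hr at 37 degree Celsius. CellTiter-Glo was added and luminescence imaged after 10 min at room temperature.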
GPT2 inhibitor: Primary qHTS assay for inhibitors of Glutamate pyruvate transaminase 2 (GPT2). Alanine aminotransferase 2 (Homo sapiens), Q8TD30. Recombinant GPT2, coupled pyruvate oxidase/HRP Amplex Red fluorescence. Potency, µM (series often up to 57.7 µM), for the others: at the top dose activity change, negative = inhibition, usual class: inhibitors. 100,000 compounds, 0.25% hits; further: nearly all actives have a fitted effect of over 60% in size
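Recombinant GPT2 (10ng/uL) with 250uM a-KG and 2mM L-alanine, 30 min at room temperature, in HEPES pH 7.5 buffer. Pyruvate detected by pyruvate oxidase/HRP/Amplex Red fluorescence after 30 min in the dark; AOA (50uM) as positive control.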
NPR1 antag: Natriuretic polypeptide receptor (hNpr1) antagonism - Primary qHTS; Potency, µM (series often up to 46.3 µM), without a hit: at the top dose activity change, negative = inhibition, most hits filed as inhibitors; HEK293 hNpr1 GloSensor cGMP, ANP-stimulated luminescence; AID 1347048, 2019; 76,000 compounds, 1.6% hits; Atrial natriuretic peptide receptor 1 (Homo sapiens), P16066; calls by dose curve; further: nearly all actives have a fitted effect of over 60% in size
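HEK293 cells stably expressing human Npr1 and cGMP GloSensor pGS-40F, loaded 2 h with 2% GloSensor reagent, given compound 30 min at room temperature. Luminescence read before and 20 min after 0.1 nM hNppA.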
NIH3T3 tox: Cytotoxic Profiling in NIH 3T3 Cell Line of Diverse Libraries Using Quantitative High-Throughput Screening; NIH 3T3 viability, CellTiter-Glo ATP luminescence, 48-72 h; Potency, µM (highest dose often 96.7 µM), inactives show at the top dose activity change, negative = cytotoxicity, most hits filed as inhibitors; 94,000 compounds, 4.3% hits; further: nearly all actives have a fitted effect of over 55% in size
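ATP-dependent luminescence (CellTiter-Glo) served as the viability signal for NIH 3T3 cells treated with compound for 48 or 72 hr at 37 °C.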
* hit, by the source's call; i = inactive; ? = inconclusive; / = not tested or not shown; ! = not active in a repeat; [ ] = remark or other dose. Compounds with a hit are over-represented: about 10% of the library has one in this group of screens. Unless noted, the call rests on the fitted dose curve; in most records, active means well fitted curve in the direction sought with a large enough effect; inconclusive means small, poorly fitted or top-dose-only effect, or another doubt; inactive means no such curve, though single readings can be large; an effect the other way counts as inactive or inconclusive. On the % scale 0 is the no-effect control and ±100 the full control effect; potency means the concentration at half of the fitted maximal effect.

SMILES	FLuc inh	HEK293 tox	GPT2 inhibitor	NPR1 antag	NIH3T3 tox
Cc1ccccc1C(=O)N1CCC2(C1)C(=O)N(CCc1ccccc1)c1ccccc12 (stereo not given)	i	39.8µM*!	i	-1.6%	?
O=C(NC1CCCN(c2cc(-c3ccc(F)cc3)[nH]n2)C1)c1ccc2cc[nH]c2c1 (stereo not given)	28.2µM*	35.5µM*	-20.6%	-21.6%	35.5µM*
O=C(NCc1ccc(F)cc1)c1ccc2nnc(Cc3ccc(Cl)cc3)n2c1	/	39.8µM*	i	/	?
O=C(NCc1ccccc1)N1CCc2nnc(C3CC3)n2CC1	/	0.7%	i	/	i
COc1ccccc1-c1cccc(C(=O)N2CCN(C(=O)Nc3ccccc3)CC2)c1	/	?	i	/	?
COCC1CN(Cc2cccc(C(F)(F)F)c2)CC12CCNCC2 (stereo not given)	i	89.1µM*	-2.8%	1.5%	?
COc1ccc(C(=O)NCCNC(=O)c2ccc(-c3cccc(OC)c3)cc2)cc1	/	-2.8%	/	/	-22.6%
O=C(NCCN[S+](=O)([O-])c1ccccc1)c1cccc(-c2ccc(C(F)(F)F)cc2)c1	/	10µM*	-25.0%	/	22.4µM*
COC(=O)[C@@H](Cc1cccnc1)NC(=O)[C@H]1CN(C(C)=O)CCN1C(=O)N1CCOCC1	i	-3.6%	3.9%	-6.6%	-2.1%
Cc1cc(C)cc(NC(=O)N2c3ccccc3CC2c2noc(C3CCOCC3)n2)c1 (stereo not given)	39.8µM*	-26.3%	-6.3%	-7.3%	-25.4%
Cc1onc(-c2ccccc2)c1C(=O)N1CCCC2(CCOC2)C1 (stereo not given)	i	i	0.7%	2.6%	i
O=C(NC1CC1)C1c2ccccc2C(=O)N(C2CCCCC2)C12CCCCC2 (stereo not given)	i	31.6µM*	i	-5.7%	?
COc1ccc(CCNC(=O)c2noc(-c3ccccc3F)n2)cc1OC	i	31.6µM*	i	?	?
NC(=O)Cn1ccc2cc(OCC3CCN(c4cc(NC5CC5)ncn4)CC3)cnc21	?	25.1µM*	0.6%[88.5 µM]	17.8µM*	?
Cc1ccc(-c2ccc3nnc(CNC(=O)c4cccnc4)n3n2)cc1	i	i	-4.7%	8.1%	-21.1%
COc1ccccc1-c1cccc(CN2CCCC(C(=O)NCc3cccs3)C2)c1 (stereo not given)	/	?	-7.4%	/	?
O=C(Nc1cccc(Cl)c1)N[C@H]1C[C@H]2C(=O)NC[C@@H](CCC(=O)N3CCc4ccccc43)N2C1	i	-6.0%	-2.1%	5.2%	-26.2%
COCCc1noc([C@@H]2CN(Cc3ccc(C(C)C)cc3)C[C@H]2CO)n1	i	39.8µM*	i	-28.4%	?
Cc1ccc(-c2cn3cc(C(=O)NC4CCCCCC4)nc3s2)cc1	/	-17.8%	?	/	-31.0%
Cc1ccc(CNC(=O)c2ccc3c(c2)CN(Cc2cccc(F)c2)CCO3)cc1	i	?	i	-8.6%	?
O=S(=O)(Cc1ccccc1)N1CC(c2nnc(-c3ccncc3)o2)C2(CCOCC2)C1 (stereo not given)	i	i	i	-1.1%	1.9%
C=CCNC(=O)c1cnn2ncccc12	50.1µM*	i	3.8%[88.5 µM]	-4.7%[70.6 µM]	-9.5%[174 µM]
COc1ccc(OC2CCN(C(C)=O)CC2)c(C(=O)NCc2cc3ccccc3[nH]2)c1	i	-13.1%	i	-0.8%	-19.6%
COC[C@@H]1CN(C(=O)c2ccc(C)cn2)C[C@H]1c1nc(C2CC2)no1	i	-11.8%	0.4%	-10.7%	-10.2%
COc1cccc(C(=O)N2CCC(C(=O)N3CCC(N4Cc5cccn5C4=O)CC3)CC2)c1	/	-27.1%	2.9%	/	?
SMILES	FLuc inh	HEK293 tox	GPT2 inhibitor	NPR1 antag	NIH3T3 tox
CN(C)c1ccc(C(=O)N2CCC(n3cc(-c4nc(-c5ccccc5)no4)nn3)C2)cc1 (stereo not given)	?	44.7µM*	i	0.0%	?
CCCN(CCO)C(=O)CC1C(=O)NCCN1C1Cc2ccccc2C1 (stereo not given)	i	-10.5%	?	1.2%	-3.6%
Cc1ccc(-c2cnc([C@@H]3COCCN3C3CCC3)[nH]2)cc1	i	-15.6%[172 µM]	i	4.6%[70.6 µM]	2.2%[138 µM]
Cc1nc(CCNC(=O)Cc2ccsc2)no1	i	-9.6%	-2.0%	0.8%	-15.1%
O=C(c1ccccc1)N1CCC(N2CC3CCCN3C2=O)CC1 (stereo not given)	i	-9.6%[172 µM]	4.5%[88.5 µM]	-9.6%[70.6 µM]	-21.0%[138 µM]
CC(C)NC(=O)c1nc2sccn2c1-c1ccc(C(F)(F)F)cc1	/	?	-5.5%[88.5 µM]	/	?
OCCOc1ccccc1CN1CCCC(N2CCN(c3ccccc3)CC2)C1 (stereo not given)	i	-5.1%	i	0.0%	-16.5%
COC(=O)c1ccc2nc(CO[C@H]3CN(Cc4ccc(S(C)(=O)=O)cc4)C[C@H]3F)[nH]c2c1	i	-28.8%	i	1.3%	-21.7%
CC(C)c1ccc(OCC(=O)c2ccc3c(c2)N(CCCC(=O)N2CCOCC2)C(=O)CO3)cc1	?	31.6µM*	i	-17.5%	31.6µM*
Cc1ccc(OCc2nc(C3CCN(S(=O)(=O)Cc4ccccc4F)C3)no2)cc1 (stereo not given)	i	25.1µM*	3.0%	?	?
CC(C)CCNC(=O)c1cnc2c(c1)N(C(=O)Cc1ccc(C(C)C)cc1)CCC2	i	100µM*	i	-22.8%[70.6 µM]	100µM*
COc1cccc(CN2CC(Oc3ccccc3C(=O)NCc3ccccc3)C2)c1	i	39.8µM*	i	-19.2%	35.5µM*
Cc1ncsc1C(=O)N1CC(COc2ccccc2)C2(C1)CN(c1ccccc1)C2 (stereo not given)	i	100µM*	-4.4%[88.5 µM]	1.0%[70.6 µM]	?
Cc1cc(C)c(CNC(=O)c2cc(-c3ccccc3C)cc3c2OCCN3C(C)C)c(=O)[nH]1	i	?	-7.8%	-0.4%	?
O=C(Nc1cccn2nc(C3CCC3)nc12)c1ccccn1	i	?	i	-20.3%	8.91µM*
COc1cccc(Cn2c(=O)c3ccnn3c3ccc(C(=O)NCCCN(C)C)cc32)c1	i	39.8µM*	i	-1.8%	35.5µM*
